High-throughput results as filed in PubChem BioAssay.
mHTT-CaM PPI inh: mutant huntingtin-calmodulin interaction inhibitors – biochemical, AlphaScreen, primary screen; AlphaScreen His-mHTT/GST-CaM binding, luminescence; P42858; AID 1671202, 2021; inhibition, % at 15 µM; actives 3.6% (n = 190,000)
Pf apPOL inh: Pf-apPOL inhibitors, biochemical, fluorescence; Recombinant Pf-apPOL, molecular beacon fluorescence, 1.5 h; inhibition, % at 10 µM; actives 0.25% (n = 210,000)
Hits are given with their value; n = inactive; x = no result shown. The sample as a whole holds a higher share of hits than the screen did. No stated cut-off is given here; in the data, active means inhibition above about 50%; inactive means the rest.

SMILES	mHTT-CaM PPI inh	Pf apPOL inh
CC(=O)Nc1cc(C(=O)NCCN2CCCCC2)c2ccc(C)nc2c1	n	n
CCN(CC)c1ccc(/C=C2\N=C(c3cccc([N+](=O)[O-])c3)OC2=O)cc1	n	n
CCOC(=O)N1CCC(NC(=O)C(=O)Nc2cc(C)on2)CC1	n	n
OC(C#CC(O)(c1ccccc1)c1ccccc1)c1cccnc1 (stereo unspecified)	n	n
CCN1C(=O)/C(=C2\C=Cc3ccccc3N2CC)SC1=Nc1ccc(OC)cc1	55	n
O=C(NCCC1=CCCCC1)c1csc(-c2cccnc2)n1	n	n
CCCOc1ccc(CNC(=O)c2cnc(OC)nc2)cc1	n	n
CN1c2cc(C(=O)N3CCc4ccccc4C3)ccc2C(=O)N2CCCCC21 (stereo unspecified)	93.3	n
Fc1ccc(C2=Nc3ccc(F)cc3NC(c3cccnc3)=N2)cc1	n	n
NCCCCCCNC(=O)c1c(O)c2cccc3c2n(c1=O)CC3	100.0	n
Oc1ccc(C(c2c[nH]c3ccccc23)c2c[nH]c3ccccc23)cc1O	n	n
COc1ccc(C2=NN3C(C2)c2cccc(OC)c2OC3(C)C)cc1 (stereo unspecified)	51	n
Cc1ccc(C(C)C)c(OCCCn2c(CO)nc3ccccc32)c1	65	n
Cc1ccc(NC(=O)Cc2nc(-c3ccccc3)n[nH]2)cc1C	n	n
CS(=O)(=O)N1CCC(C(=O)Nc2ccc3c(c2)N(C(=O)c2ccco2)CC3)CC1	n	n
COc1ccc(OC)c(NC(=O)c2ccc(SC)s2)c1	x	n
Cc1nn(C)c(-c2nnc(NCC(C)C)s2)c1Cl	n	n
Cc1cccc(CNC(=O)c2nn(C)c3c2CN(C(=O)C2CCCCC2)CC3)c1	n	n
N#Cc1nc(COc2ccccc2Cl)oc1NCCCn1ccnc1	100	n
Cn1nc(C(=O)N2CCC3(CC2)NC(=O)N(Cc2ccc(F)cc2)C3=O)c2ccccc21	n	n
CNC(=O)COc1ccc(Br)cc1Cl	n	n
CCOc1ccccc1NC(=O)N1CC(c2nc(C)no2)C2(CCOCC2)C1 (stereo unspecified)	n	n
CC(=O)N1CCC2(CC1)N=C(c1ccccc1O)CC(c1ccc(F)c(Cl)c1)N2 (stereo unspecified)	69	n
O=C(NC1CCCCC1)c1cnc2n(c1=O)CCS2	n	n
O=c1c(NC2CCCC2)nc2ccncc2n1Cc1ccccc1	n	n
SMILES	mHTT-CaM PPI inh	Pf apPOL inh
O=C(c1ccccc1F)N1CCCC2(C1)Nc1ccccc1NC2=NC1CCCC1 (stereo unspecified)	n	n
C=C[C@H](CC(C)C)N(Cc1ccccc1)S(=O)(=O)N(Cc1ccc(OC)cc1)[C@H](C=C)CC(C)C	n	n
CCn1c(N2CCC(C(=O)N3CCN(c4ccccn4)CC3)CC2)cc(=O)n(C)c1=O	53.1	n
O=S(=O)(c1ccccc1)N1N=C(c2cccs2)CC1c1ccc(Br)cc1 (stereo unspecified)	n	n
Cc1ccc(CN2CCc3c(cc(C(=O)Nc4ccc(N5CCOCC5)cc4)n3C)C2)cc1	n	n
CC(C)C(=O)NC(c1ccccc1Cl)c1ccc2cccnc2c1O (stereo unspecified)	100	n
O=CNC1CCCc2c1[nH]c1ccc(Cl)cc21 (stereo unspecified)	n	n
Cc1ccc2c(C(=O)NCc3ccccc3Cl)cc(NC(=O)C(C)C)cc2n1	58.3	n
CC(=O)NC(CCS(C)(=O)=O)C(=O)Nc1ccc(Br)cc1F (stereo unspecified)	n	n
Cc1nc(CC(=O)NC2CCc3[nH]c4cc(Cl)cc(Cl)c4c3C2)c(C)s1 (stereo unspecified)	78	n
O=[N+]([O-])c1ccc(Nc2c[nH]c3ccccc23)cc1	89	n
O=C1OC(/C=C/c2cccc([N+](=O)[O-])c2)=NC/1=C/c1cccc(Cl)c1Cl	n	n
O=[N+]([O-])/C=C/c1ccc(-c2ccc(Cl)cc2)o1	84.4	n
COc1ccc(-c2ccc(OC)c([C@H]3[C@@H]4C=CCC[C@@]4(C)C(=O)N3Cc3ccccc3)c2)cc1	n	n
Cc1ccc(OCC(O)CNC(C)(C)C)cc1C (stereo unspecified)	n	n
CC(C)n1cnnc1C1CCN(C2CCNCC2)CC1	n	n
CC(C)(C)c1cc(C(=O)NN=Cc2cc(Br)cc(Br)c2O)n[nH]1	x	n
COc1ccc(-c2ccc(CN3C(C(C)C)C(=O)N(Cc4cn(CCC5OCCCO5)nn4)CCS3(=O)=O)cc2)cn1 (stereo unspecified)	50	n
Cc1ccc(S(=O)(=O)NC2CCCCC2)cc1[N+](=O)[O-]	n	n
CC(=O)N1c2ccc(S(=O)(=O)NCc3cccnc3)cc2CC1C (stereo unspecified)	n	n
O=C1C(=O)N(CCO)C(c2ccccc2F)C1=C(O)c1ccccc1 (stereo unspecified)	n	n
CC1=NN(c2ccccc2)C(=O)/C1=C/c1ccc(-c2ccc(Cl)c(C(=O)O)c2)o1	77	n
